Giardia kill – kills Giardia lamblia | Giardia lamblia trophozoite viability | activity change, % at 7.66 µM, hits read low | 340,000 tested, 0.15% active; in the data active = activity change below about -80%; inconclusive = between about -30% and that limit;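 note: parasites exposed to compound for two days anaerobically before the ATP read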
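Viability, read as ATP luminescence: trophozoites at 100 cells/well, compound added, 48 hrs anaerobic at 37 deg C, then 15-30 min room-temperature development before reading.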
Nrf2 inh – Nrf2 pathway inhibition | Potency, µM (doses to about 46 µM), without a hit: top-dose activity change, negative = inhibition, actives largely listed as inhibitors | A549 ARE-Fluc reporter, luciferase luminescence, 18-24 h | 360,000 tested, 2.1% active; note: potency is the fitted concentration of half-maximal effect; nearly all actives have a fitted effect of over 60% in size
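Nrf2 function is reported as luminescence of an ARE-controlled luciferase in A549 cells. Compounds were tested at several concentrations, and a CellTiter-Fluor read on the same wells flagged cytotoxicity.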
PI4K2A inh – inhibitors of human PI4K2A | purified PI4K2A, ADP-Glo luminescence, 1 h; stronger effect = lower value | activity change, negative = inhibition, % at 76.9 µM | 420,000 tested, 0.13% active; in the data active = activity change below about -50%; inconclusive = mostly about -30% to -49%;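 note: -100% = wells without enzyme as full effect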
Target sequence (Q9BTU6 whole entry, looked up): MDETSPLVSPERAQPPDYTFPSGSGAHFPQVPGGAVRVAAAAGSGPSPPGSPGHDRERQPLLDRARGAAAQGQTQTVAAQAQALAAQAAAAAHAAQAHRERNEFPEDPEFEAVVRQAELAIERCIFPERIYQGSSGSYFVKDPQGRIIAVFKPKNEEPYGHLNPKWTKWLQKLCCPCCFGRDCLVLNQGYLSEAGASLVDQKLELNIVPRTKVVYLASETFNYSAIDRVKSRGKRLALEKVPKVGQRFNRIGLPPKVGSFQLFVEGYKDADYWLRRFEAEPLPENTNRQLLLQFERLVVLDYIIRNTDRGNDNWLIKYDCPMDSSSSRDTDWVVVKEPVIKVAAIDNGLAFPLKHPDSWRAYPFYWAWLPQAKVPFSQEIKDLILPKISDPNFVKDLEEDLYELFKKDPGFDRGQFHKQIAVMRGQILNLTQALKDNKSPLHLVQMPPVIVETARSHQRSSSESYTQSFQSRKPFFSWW
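Compounds are screened against recombinant PI4K2A using PI as substrate and ATP, the latter dispensed at 300 microM. Reactions run one hour at ambient temperature before ADP-Glo detection; full inhibition defined by wells lacking enzyme.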
A549 tox-1 – A549 cytotoxicity, counter-screen for Nrf2 inhibitors. A549 ARE-Fluc cells, CellTiter-Fluor viability, 18-24 h. Potency, µM (series often up to 46 µM), inactives show at the highest dose activity change, negative = cytotoxicity, actives largely listed as inhibitors. 390,000 tested, 0.16% active. AID 504648; note: potency is the fitted concentration of half-maximal effect
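Cytotoxicity counterscreen: CellTiter-Fluor fluorescence was measured in A549 ARE_Fluc cells after 18-24 h of compound exposure in a concentration series. The subsequent BugLite luminescent read reports ARE-luciferase activity.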
KB-V1 cytotox – KB-V1 MDR subline cytotoxicity. 400,000 tested, 3.4% active. KB-V1 MDR cells viability, CellTiter-Glo, 72 h. Potency, µM (series often up to 46.1 µM), actives largely listed as cytotoxic; note: potency is the fitted concentration of half-maximal effect; nearly all actives have a fitted effect of over 60% in size
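Cytotoxicity toward P-gp-expressing KB-V1 cells was determined as loss of CellTiter-Glo luminescence after 72 h at 37 degrees C. Compounds were tested in quantitative HTS format across a concentration range, with curves fitted to normalized data.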
KB-3-1 tox – KB-3-1 parental cell cytotoxicity | 400,000 tested, 1.4% active | AID 1347075 | KB-3-1 viability, CellTiter-Glo ATP luminescence, 72 h | Potency, µM (doses to about 46.1 µM), hits mostly cytotoxic; note: potency is the fitted concentration of half-maximal effect; nearly all actives have a fitted effect of over 60% in size
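Here the drug-naive KB-3-1 line serves as comparator for MDR sub-line selectivity; cells received compound titrations, 72 h at 37 °C, then CellTiter-Glo readout.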
FLuc counter 3 – firefly luciferase inhibition, Nrf2 hit validation; shares compounds with Nrf2 inh; purified firefly luciferase, luminescence inhibition; Potency, µM (highest dose often 57.5 µM), for inactives: at the top dose activity change, negative = inhibition, most hits filed as inhibitors; 1,400 tested, 4% active; note: potency is the fitted concentration of half-maximal effect; nearly all actives have a fitted effect of over 65% in size
A549 tox-2 – toxic to A549 ARE-Fluc cells in Nrf2 counterscreen; shares compounds with Nrf2 inh; A549 ARE-Fluc cells, cytotoxicity counterscreen; Potency, µM (highest dose often 46.1 µM), inactives show top-dose activity change, negative = cytotoxicity, usual class: inhibitors; 1,400 tested, 2% active; AID 720523;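 note: potency is the fitted concentration of half-maximal effect; cells exposed to compounds for 18 to 24 hours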
ARE-Fluc inh – reduces Nrf2 ARE reporter signal in A549 cells; shares compounds with Nrf2 inh; 1,400 tested, 74% active; A549 ARE-firefly luciferase reporter, luminescence; AID 720524; Potency, µM (highest dose often 46.1 µM), for the others: top-dose activity change, negative = inhibition, most hits filed as inhibitors; note: potency is the fitted concentration of half-maximal effect; nearly all actives have a fitted effect of over 65% in size
The depositor's hits bear a star; i = inactive; ? = inconclusive; . = no result given; ! = not active in a repeat. The list is not random: actives were taken first. Their share in the collection is about 5.7%. Unless noted, calls come from the whole dose curve; as a rule, active = well fitted curve in the direction sought with a large enough effect; inconclusive = small, poorly fitted or top-dose-only effect, or another doubt; inactive = no such curve, though single readings can be large; an effect the other way counts as inactive or inconclusive. Unless noted, % is set by controls: 0 for no effect and ±100 for the full control effect.

SMILES	Giardia kill	Nrf2 inh	PI4K2A inh	A549 tox-1	KB-V1 cytotox	KB-3-1 tox	others
C[C@]12C=CC(=O)C=C1CC[C@@H]1[C@@H]2[C@@H](O)C[C@@]2(C)[C@H]1CC[C@]2(O)C(=O)CO	6.4	0.058µM*	2.4	-10.6%	i	i	FLuc counter 3=2.8%;A549 tox-2=-2.0%;ARE-Fluc inh=0.0731µM*
Cc1nnsc1C(=O)NC1CCCc2c1cnn2-c1ccc(C(C)(C)C)cc1 (centres undefined)	9.4	2.06µM*	-2.1	?	?	?	FLuc counter 3=?;A549 tox-2=-12.8%
O=C(c1ccc(Cl)c(S(=O)(=O)N2CCOCC2)c1)N1CCN(c2ccccc2)CC1	-22.9	-5.3%	-0.8	6.3%	?	i
Cc1cccc(-c2noc(CN(C(=O)/C=C/c3ccccc3Cl)C(C)C)n2)c1	-12.7	-29.4%	1.9	-4.3%	?	i
CC(C)NS(=O)(=O)c1ccc(OCC(=O)N2CCCC2)cc1	17.6	-2.8%	-1.9	3.4%	i	i
Cc1ccc(CCNc2ncnc3onc(C)c23)cc1	.	9.2µM*	6.7	-1.4%	i	2.91µM*	FLuc counter 3=?;A549 tox-2=0.1%;ARE-Fluc inh=5.8µM*
Cc1cc(CN(C)C(=O)c2cc(COc3ccc(F)cc3Cl)on2)n[nH]1	-19.4	?	0.0	-0.3%	20.6µM*	i
CC1CCCCC1NC(=O)Cn1cc([N+](=O)[O-])ccc1=O (centres undefined)	-14.4	1.1%	-3.6	-2.5%	i	i
CCOC(=O)c1cc2c(=O)n3ccccc3nc2n(CCOC)c1=NC(=O)c1c(-c2c(F)cccc2Cl)noc1C	9.0	6.51µM*!	-0.8	-19.9%	?	?	FLuc counter 3=0.1%;A549 tox-2=-17.3%;ARE-Fluc inh=?
COC(=O)C[C@H]1CC[C@@H]2[C@H](COc3ccc(NC(=O)C(C)C)cc3C(=O)N2C)O1	.	.	-2.0	.	.	.
CN(Cc1ccco1)C(=O)c1cccc2c1C(=O)N(Cc1cccnc1)C2	.	.	-3.8	.	.	.
COc1ccc(OC)c(CNC(=O)Cn2nc(C)c3nn(-c4ccc(Cl)cc4)c(C)c3c2=O)c1	.	.	0.9	-3.6%	.	.
O=C(C[n+]1ccccc1Br)c1ccc(I)cc1	.	.	.	.	i	?
O=C(CSc1nnc(-c2cccnc2)s1)Nc1ccnc2ccccc12	-2.2	4.11µM*	-3.2	-7.9%	1.64µM*	2.31µM*	FLuc counter 3=-19.1%;A549 tox-2=-10.5%;ARE-Fluc inh=5.17µM*
Cc1ccc(-c2nc3ccccc3c(=O)n2NC(=O)COc2ccccc2)cc1	2.7	0.9%	-2.4	1.2%	?	i
CCC[C@H]1[C@@H](NCc2cccs2)CC[C@@]23CCCN2C(=O)CCC[C@@H]13	.	.	-2.1	.	.	.
O=C(CCn1nnc(-c2cccs2)n1)N1CCOCC1	.	.	-1.0	.	.	.
Cc1ccccc1CNC(=O)CCC(=O)N1CCSc2ccccc21	.	5.9%	-4.0	-1.2%	.	.
Cc1cccc(NC(=O)CN2C(=O)C(c3ccc(F)cc3)=NC23CCCCCC3)c1C	.	23.1µM*	-5.2	-16.9%	.	.
CN(Cc1ccccc1)C1=CC(=[N+]2CCCCC2)CC(C)(C)C1	35.8	4.61µM*	-0.1	?	i	?	FLuc counter 3=2.7%;A549 tox-2=-26.6%;ARE-Fluc inh=0.82µM*
CN(C)C1CCN(Cc2cc(COCc3ccccc3)c3cccnc3c2O)C1 (centres undefined)	?	20.6µM*	-0.6	-12.4%	i	?
Cc1cc(C(=O)NC2CCCc3c2cnn3-c2ccc(C)c(C)c2)n(C)n1 (centres undefined)	22.2	0.206µM*	0.1	-21.3%	?	?	FLuc counter 3=-6.7%;A549 tox-2=-10.9%;ARE-Fluc inh=0.0231µM*
Cc1ccc(NC(=O)CSc2nn(-c3ccc(Cl)cc3)c(=S)s2)cc1S(=O)(=O)N(C)C	-5.4	?	-2.5	-12.6%	20.6µM*	?
COc1ccc(-n2cc(-c3ccccc3)c3c(N4CCOCC4)ncnc32)cc1	6.7	?	3.2	-2.7%	16.4µM*	i
COc1ccc(NC(=O)CSc2nc(-c3ccc(OC)c(OC)c3)[nH]c2-c2ccc(C)cc2)cc1	.	-4.4%	-5.9	-11.3%	i	i
SMILES	Giardia kill	Nrf2 inh	PI4K2A inh	A549 tox-1	KB-V1 cytotox	KB-3-1 tox	others
Cc1ccn2c(Nc3c(C)cccc3C)c(-c3ccc(Cl)s3)nc2c1	.	?	3.4	-2.0%	i	i
COC(=O)c1ccc2nc(-c3ccc(OC)c(OC)c3)c(Cc3ccsc3)n2c1	.	.	-4.7	.	i	i
CCOc1ccc(-n2c(SCC(=O)Nc3ccc4c(c3)OCCO4)nnc2-c2ccncc2)cc1	.	.	-8.8	.	.	.
COc1ccc(C(=O)C2CCCN(Cc3cnc(N4CCOCC4)s3)C2)c(OC)c1 (centres undefined)	19.2	9.2µM*	-0.2	?	?	i	FLuc counter 3=1.6%;A549 tox-2=-8.5%;ARE-Fluc inh=-12.1%
O=C(Nc1nnc(C2CCCCC2)s1)C1CCN(C(=O)c2ccco2)CC1	10.9	-3.2%	.	1.8%	i	?
O=C(NC1CCN(Cc2ccccc2)CC1)c1ccc2c(c1)[nH]c(=O)n2Cc1ccc(F)cc1	3.7	4.61µM*	0.5	?	i	?	FLuc counter 3=0.5%;A549 tox-2=-15.5%;ARE-Fluc inh=9.2µM*
CC1(c2ccc3ccccc3c2)NC(=O)N(CC(=O)N2CCN(Cc3ccc(C#N)cc3)CC2)C1=O (centres undefined)	13.0	0.411µM*	-6.3	-14.3%	?	i	FLuc counter 3=0.1%;A549 tox-2=1.8%;ARE-Fluc inh=0.82µM*
Cc1ccc(-c2nnc(SCCC(=O)Nc3ccccc3)n2C)cc1	.	.	.	.	i	i
Clc1ccc2ncc(-c3nnnn3-c3ccccc3)c(-c3ccccc3)c2c1	-19.2	?	-1.4	?	i	?
Cn1cccc/c1=N\c1cccc[n+]1C	-6.9	2.91µM*	1.3	-21.6%	i	i	FLuc counter 3=-0.9%;A549 tox-2=-12.5%;ARE-Fluc inh=5.8µM*
CC(C)COc1ccccc1C1CC(=O)Nc2cc3c(cc21)OCO3 (centres undefined)	.	8.2µM*	3.2	-17.3%	?	6.51µM*	FLuc counter 3=-19.9%;A549 tox-2=?;ARE-Fluc inh=23.1µM*
C[C@]12C=CC(=O)C=C1CC[C@@H]1[C@@H]2[C@@H](O)C[C@@]2(C)[C@H]1CC[C@]2(O)C(=O)COC(=O)CCC(=O)O	6.6	0.0461µM*	-2.1	-16.4%	i	i	FLuc counter 3=4.7%;A549 tox-2=-5.3%;ARE-Fluc inh=0.231µM*
CCOCc1cc(CN2CCN(c3cccc(C(F)(F)F)c3)CC2)c(O)c2ncccc12	.	?	-1.3	-2.0%	.	.
c1ccc(-c2csc3ncnc(NCC4COc5ccccc5O4)c23)cc1 (centres undefined)	-16.9	1.64µM*	-1.9	0.7%	23.1µM*	1.64µM*	FLuc counter 3=-9.2%;A549 tox-2=0.0%;ARE-Fluc inh=1.16µM*
Cc1ccccc1NC(=O)OC1CC2CC1[C@H]1CCCCN1[C@H]2Cc1ccccc1 (some centres undefined)	.	.	-4.6	.	.	.
Cc1ccccc1NC(=O)c1ccccc1OCC(=O)Nc1ccc(Br)cc1	.	.	.	.	i	i
O=C(/C=C/c1cccs1)c1ccc(NC(=O)c2ccccc2F)cc1	-25.4	3.6%	4.0	-0.1%	?	i

Compound activity: PubChem BioAssay, National Center for Advancing Translational Sciences (NCATS)
